PubChem BioAssay
Values without a mark were called inactive. For some assays here: Entries with a potency or affinity are not part of this list. The source made the active and inactive calls. Unless noted, how the calls were made is not given here.

What was measured:
[1] = antimalarial activity against Dd2 strain (AID 2302;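 active means growth inhibition above 50% at the single 2 µM test dose, taken to imply half-maximal potency below 2 µM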;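 further: 0% = DMSO untreated growth and 100% = chloroquine plus artemisinin killed control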); conditions: P. falciparum Dd2 in RBCs, LDH growth readout, 72 h; at 2 µM; stronger effect = higher value
[2] = HepG2 cytotoxicity, primary screen, cytotoxicity control for P. falciparum antimalarial project, cell-based, ATP luminescence (AID 2303;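 active means inhibition above 50%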;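 further: 0% = DMSO wells and 100% = digitonin-killed cells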); conditions: HepG2 viability, 24-48 h, at 10 µM, stronger effect = higher value
[3] = molecular target: L-lactate dehydrogenase (Plasmodium falciparum (isolate CDC / Honduras)) (UniProt Q27743); test: PfLDH activity inhibition – cell lysate, 3D7 strain, counter-screen for P. falciparum growth inhibition project (AID 2304);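 further: 0% = vehicle and 100% = reference inhibitor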; conditions: P. falciparum 3D7 crude extract, LDH APAD/NBT absorbance; at 2 µM; stronger effect = higher value
[4] = inhibition of 3D7 malaria parasite growth – strain 3D7 (AID 2306);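 further: 0% = DMSO wells and 100% = chloroquine plus artemisinin control wells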; conditions: P. falciparum 3D7 erythrocytic growth, LDH absorbance, 72 h; at 2 µM; stronger effect = higher value
[5] = molecular target: Calcium-dependent protein kinase 1 (Plasmodium falciparum (isolate 3D7)) (UniProt P62344); test: PfCDPK1 kinase inhibitors, biochemical, TCAMS library (AID 1159585; cut-off not given, nearly all actives have IC50 up to about 0.98 µM;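 further: inhibitors leave more ATP so luminescence rises with inhibition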); conditions: recombinant PfCDPK1, Kinase-Glo ATP depletion luminescence
[6] = molecular target: Plasmodium falciparum protein kinase 6 (PK6, PF3D7_1337100) (UniProt Q8IDW1); test: PfPK6 kinase inhibitors, biochemical, TCAMS library (AID 1159586); conditions: recombinant PfPK6, Kinase-Glo ATP depletion luminescence
[7] = molecular target: Protein kinase 7 (PK7), Plasmodium falciparum 3D7 (PF3D7_0213400) (UniProt Q7YTF7); test: inhibition of Plasmodium PK7 catalytic activity – biochemical, TCAMS antimalarial set, Kinase-Glo luminescence (AID 1159587); conditions: recombinant PfPK7, Kinase-Glo ATP depletion luminescence
[8] = molecular target: Calcium-dependent protein kinase 4 (Plasmodium falciparum (isolate 3D7)) (UniProt Q8IBS5); test: PfCDPK4 kinase inhibitors, biochemical, TCAMS library (AID 1159588; cut-off not given, nearly all actives have IC50 up to about 0.91 µM); conditions: recombinant PfCDPK4, Kinase-Glo ATP depletion luminescence
Chain of Calcium-dependent protein kinase 4 (Plasmodium falciparum (isolate 3D7)) (Q8IBS5 whole entry, looked up): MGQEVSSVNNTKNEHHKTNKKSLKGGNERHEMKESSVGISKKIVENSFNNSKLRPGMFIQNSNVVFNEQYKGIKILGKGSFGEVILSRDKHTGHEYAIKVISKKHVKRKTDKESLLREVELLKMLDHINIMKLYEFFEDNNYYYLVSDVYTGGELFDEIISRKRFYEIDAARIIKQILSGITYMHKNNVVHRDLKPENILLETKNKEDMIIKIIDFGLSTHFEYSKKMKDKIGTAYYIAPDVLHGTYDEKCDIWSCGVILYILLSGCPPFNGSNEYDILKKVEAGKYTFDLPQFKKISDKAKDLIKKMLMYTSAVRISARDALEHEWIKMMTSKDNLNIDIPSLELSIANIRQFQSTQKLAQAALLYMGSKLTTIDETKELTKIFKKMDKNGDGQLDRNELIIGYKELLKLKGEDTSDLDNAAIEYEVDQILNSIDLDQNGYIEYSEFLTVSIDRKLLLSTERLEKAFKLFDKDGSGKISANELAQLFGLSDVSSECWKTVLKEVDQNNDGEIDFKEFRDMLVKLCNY

Chain of Plasmodium falciparum protein kinase 6 (PK6, PF3D7_1337100) (Q8IDW1 1-305): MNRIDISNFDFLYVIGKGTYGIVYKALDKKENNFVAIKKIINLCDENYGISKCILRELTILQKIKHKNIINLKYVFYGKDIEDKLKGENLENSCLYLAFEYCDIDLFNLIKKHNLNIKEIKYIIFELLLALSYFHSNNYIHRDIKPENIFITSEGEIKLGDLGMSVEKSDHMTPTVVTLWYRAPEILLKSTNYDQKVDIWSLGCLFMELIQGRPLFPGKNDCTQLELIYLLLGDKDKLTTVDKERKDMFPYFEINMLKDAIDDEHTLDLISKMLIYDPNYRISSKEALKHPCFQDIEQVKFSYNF
Chain of Protein kinase 7 (PK7), Plasmodium falciparum 3D7 (PF3D7_0213400) (Q7YTF7 1-343): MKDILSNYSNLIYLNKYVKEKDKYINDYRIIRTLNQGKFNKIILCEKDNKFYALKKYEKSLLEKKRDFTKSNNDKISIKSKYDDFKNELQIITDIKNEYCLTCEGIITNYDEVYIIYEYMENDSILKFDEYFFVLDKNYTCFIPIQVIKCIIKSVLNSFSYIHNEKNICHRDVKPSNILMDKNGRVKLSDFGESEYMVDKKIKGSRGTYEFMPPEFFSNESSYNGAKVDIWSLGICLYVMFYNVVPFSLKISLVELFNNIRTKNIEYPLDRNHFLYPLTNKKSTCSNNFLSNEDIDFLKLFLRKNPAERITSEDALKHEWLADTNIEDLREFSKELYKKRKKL
Chain of Calcium-dependent protein kinase 1 (Plasmodium falciparum (isolate 3D7)) (P62344 whole entry, looked up): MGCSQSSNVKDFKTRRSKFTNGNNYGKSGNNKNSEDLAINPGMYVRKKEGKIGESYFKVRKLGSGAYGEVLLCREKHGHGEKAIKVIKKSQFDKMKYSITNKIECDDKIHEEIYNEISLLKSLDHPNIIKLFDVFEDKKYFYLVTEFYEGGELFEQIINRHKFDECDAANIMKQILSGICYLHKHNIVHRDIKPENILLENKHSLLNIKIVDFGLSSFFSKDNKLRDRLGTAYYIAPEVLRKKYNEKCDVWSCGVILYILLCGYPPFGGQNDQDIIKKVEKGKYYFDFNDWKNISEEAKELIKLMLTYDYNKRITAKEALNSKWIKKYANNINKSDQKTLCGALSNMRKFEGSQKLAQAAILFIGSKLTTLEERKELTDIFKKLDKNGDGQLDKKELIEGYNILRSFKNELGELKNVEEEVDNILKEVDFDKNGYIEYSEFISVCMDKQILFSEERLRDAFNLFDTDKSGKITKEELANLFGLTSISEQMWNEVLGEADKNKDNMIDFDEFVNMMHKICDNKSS
Chain of L-lactate dehydrogenase (Plasmodium falciparum (isolate CDC / Honduras)) (Q27743 whole entry, looked up): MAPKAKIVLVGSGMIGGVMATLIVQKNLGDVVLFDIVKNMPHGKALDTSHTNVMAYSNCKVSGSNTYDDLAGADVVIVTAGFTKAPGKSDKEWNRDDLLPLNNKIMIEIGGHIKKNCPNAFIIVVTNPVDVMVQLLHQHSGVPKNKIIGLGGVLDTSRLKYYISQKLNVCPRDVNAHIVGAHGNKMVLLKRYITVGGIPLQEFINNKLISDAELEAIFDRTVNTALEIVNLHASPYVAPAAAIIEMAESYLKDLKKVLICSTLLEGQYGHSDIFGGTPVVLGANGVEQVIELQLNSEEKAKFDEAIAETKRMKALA

Row | SMILES | growth inhibition [1] | inhibition [2] | inhibition [3] | growth inhibition [4] | outcome [5] | outcome [6] | outcome [7] | outcome [8]
1 | C=C(C)Cn1cc(C2CCN(CCCCNC(=O)c3sc(-c4ccc(Cl)cc4Cl)nc3CO)CC2)c2ccccc21 | 19% | 22% | 4% | 82% (active) | inactive | inactive | inactive | inactive
2 | COc1ccc2nccc([C@@H](O)CN3CCC(NCc4nc5ccccc5s4)CC3)c2c1 | 5% | 8% | -3% | 93% (active) | inactive | inactive | inactive | inactive
3 | Cc1ccc(-n2c(C)nc3c(Nc4ccc(-c5ccncc5)cc4)ncnc32)c(C)c1 | 99% (active) | 38% | -4% | 99% (active) | inactive | inactive | inactive | inactive
4 | NC(N)=NN=Cc1cc2ccccc2c2ccccc12 | 63% (active) | 25% | 4% | 100% (active) | inactive | inactive | inactive | inactive
5 | Cc1ccc(CN2CCN(c3cc4c(cc3Cl)CCN4C(=O)Cc3ccc(NC(=O)c4ccc(C(F)(F)F)cc4)cc3)CC2)cc1 | -8% | 15% | 4% | 88% (active) | inactive | inactive | inactive | inactive
6 | COCC(C)n1c(SC(C)C(=O)Nc2cc([N+](=O)[O-])ccc2Cl)nc2ccccc2c1=O (stereo not given) | 94% (active) | -8% | 2% | 95% (active) | inactive | inactive | inactive | inactive
7 | OCC1CCN(Cc2cccc(C#Cc3cc4ncnc(Nc5ccc(OCc6cccc(F)c6)c(Cl)c5)c4s3)n2)CC1 | 95% (active) | 41% | 1% | 99% (active) | inactive | inactive | inactive | inactive
8 | O=C(NCCc1ccc(F)cc1)c1ccc(N2CCN(c3ccncc3)CC2)nc1 | 3% | 1% | -4% | 88% (active) | inactive | inactive | inactive | inactive
9 | CCn1c(Cc2ccccc2)nnc1SCC(=O)N1c2ccccc2Sc2ccccc21 | 96% (active) | -8% | -1% | 99% (active) | inactive | inactive | inactive | inactive
10 | Fc1ccc2nccc(NN=CC=Cc3ccccc3)c2c1 | 77% (active) | 29% | -2% | 96% (active) | inactive | inactive | inactive | inactive
11 | CCN(CCCN1CCCCC1)c1cc(C)nc(Nc2ccc(C)c(Cl)c2)n1 | 100% (active) | 32% | -7% | 101% (active) | inactive | inactive | inactive | inactive
12 | CC(Oc1ccc(Cl)cc1Cl)c1nc(-c2ccc(NC(=O)c3ccco3)cc2)no1 (stereo not given) | 82% (active) | 7% | 0% | 92% (active) | inactive | inactive | inactive | inactive
13 | NC(N)=NN=Cc1ccc2c(c1)Cc1ccccc1-2 | 81% (active) | 72% (active) | -2% | 100% (active) | inactive | inactive | inactive | inactive
14 | OC(CNCc1ccccc1)c1cc(OCc2ccccc2)cc(OCc2ccccc2)c1 (stereo not given) | 76% (active) | -14% | 3% | 98% (active) | inactive | inactive | inactive | inactive
15 | CN(C)c1ccc(-c2csc(C(=O)NC3CCCCN(Cc4ccc(C(C)(C)C)cc4)C3)c2)cc1 (stereo not given) | 55% (active) | 17% | 4% | 84% (active) | inactive | inactive | inactive | inactive
16 | O=C(/C=C/c1cccc(OC(F)(F)F)c1)NCCCCCN1CCC(c2c[nH]c3ccccc23)CC1 | 13% | 27% | -6% | 93% (active) | inactive | inactive | inactive | inactive
17 | O=C(NC1CCN(CCCOc2ccnc3cc(Cl)ccc23)C1)c1ccc(Br)cc1 (stereo not given) | 87% (active) | 21% | 2% | 86% (active) | inactive | inactive | inactive | inactive
18 | COc1cc2nc(N3CCC(CNC(=O)/C=C/c4cccc(C)c4)CC3)nc(N)c2cc1OC | 68% (active) | 16% | -8% | 101% (active) | inactive | inactive | inactive | inactive
19 | CC(C)(C)OC(=O)n1cc(C2CCN(CCCC34CCCc5cccc(c53)NC4=O)CC2)c2ccncc21 (stereo not given) | -2% | 20% | -5% | 92% (active) | inactive | inactive | inactive | inactive
20 | O=S(=O)(c1ccc(OCc2ccc(Cl)cc2)cc1)c1cc2c(cc1OCc1ccccc1)CCN(CC1CC1)CC2 | -2% | 19% | -3% | 82% (active) | inactive | inactive | inactive | inactive

Row | SMILES | growth inhibition [1] | inhibition [2] | inhibition [3] | growth inhibition [4] | outcome [5] | outcome [6] | outcome [7] | outcome [8]
21 | Cc1cccc(OCCCCON2C(N)=NC(N)=NC2(C)C)c1C | 95% (active) | 65% (active) | -3% | 97% (active) | inactive | inactive | inactive | inactive
22 | COc1cccc(CN2CCCN(Cc3cccc(NC(=O)c4ccc(Cl)c(Cl)c4)c3)CC2)c1 | 11% | 26% | 0% | 89% (active) | inactive | inactive | inactive | inactive
23 | Cc1cc(NN=Cc2ccc(F)cc2)c2ccc(C(F)(F)F)cc2n1 | 24% | 4% | -2% | 95% (active) | inactive | inactive | inactive | inactive
24 | CCCC(CNCc1cccc(OC(F)(F)F)c1)CNc1cc(=O)c2ccccc2[nH]1 (stereo not given) | 95% (active) | -4% | -2% | 101% (active) | inactive | inactive | inactive | inactive
25 | COc1cc(NC(=O)/C=C/c2ccccc2OC(F)(F)F)cc(OCCN2CCC(O)(c3ccccc3)CC2)c1 | 50% (active) | 61% (active) | 2% | 102% (active) | inactive | inactive | inactive | inactive
26 | COc1ccc2nccc(N3CCC(NCCNS(=O)(=O)c4ccc5c(c4)NC(=O)CS5)C3)c2n1 (stereo not given) | 18% | 12% | 2% | 97% (active) | inactive | inactive | inactive | inactive
27 | CO/C(=C\C=C\c1cc2cc(Cl)c(Cl)cc2[nH]1)C(=O)NCCCN1CCCC[C@H]1C | 91% (active) | 41% | 3% | 100% (active) | inactive | inactive | inactive | inactive
28 | O=C(Nc1ccc(Br)cc1)N(CCN1CCOCC1)CC(O)COCc1ccc(F)cc1 (stereo not given) | 3% | 5% | -1% | 90% (active) | inactive | inactive | inactive | inactive
29 | CC(C)(C)c1ccc(CN2CCC(NC(=O)c3ccc(-c4cccc(C(F)(F)F)c4)s3)CC2)cc1 | 96% (active) | 97% (active) | -5% | 100% (active) | inactive | inactive | inactive | inactive
30 | CCN1CCN(Cc2c(O)ccc3c(=O)c(Oc4cc(C)cc(C)c4)c(C(F)(F)F)oc23)CC1 | 90% (active) | 6% | 3% | 96% (active) | inactive | inactive | inactive | inactive
31 | Nc1nc(N)c2c(Cc3ccccc3)cccc2n1 | 3% | 68% (active) | -7% | 94% (active) | inactive | inactive | inactive | inactive
32 | Cc1cccc2[nH]c(-c3cccc(-c4cccc(NC(=O)C5CC(=O)Nc6ccccc65)c4)c3)nc12 (stereo not given) | 25% | 13% | 0% | 85% (active) | inactive | inactive | inactive | inactive
33 | CC(=O)Nc1nc(C(=O)Nc2cccc(-c3ccc(-c4nc5ccc(F)cc5[nH]4)cc3)c2)cs1 | 32% | 54% (active) | -4% | 101% (active) | inactive | inactive | inactive | inactive
34 | Cc1ccc(-c2cc(C(=O)Nc3ccc(S(=O)(=O)N4CCCC(C)C4)cc3)[nH]n2)c(O)c1 (stereo not given) | 99% (active) | 32% | -4% | 102% (active) | inactive | inactive | inactive | inactive
35 | CCCNCc1ccc(-c2ccc(CNC3Cc4ccccc4C3)cc2)nc1 | 32% | 23% | 1% | 97% (active) | inactive | inactive | inactive | inactive
36 | COc1cccc(-c2ccc(C(=O)NC3CCN(Cc4ccc(N(C)C)cc4)CC3)s2)c1 | 20% | 8% | -1% | 81% (active) | inactive | inactive | inactive | inactive
37 | O=C(NC1CCC(N2CCC(c3nc4ccccc4s3)CC2)CC1)c1cc2ccccc2[nH]1 (stereo not given) | 37% | 23% | -1% | 94% (active) | inactive | inactive | inactive | inactive
38 | OCCOCCNCc1cccc(C#Cc2cc3ncnc(Nc4ccc(OCc5cccc(F)c5)c(Cl)c4)c3s2)n1 | 46% | 35% | 0% | 96% (active) | inactive | inactive | inactive | inactive
39 | CC(=O)Nc1cccc(/C=C/C(=O)N2CCC(N3CCCCC3)CC2)c1 | 0% | 1% | 1% | 96% (active) | inactive | inactive | inactive | inactive
40 | Cc1c(-c2ccccc2)ccc2[nH]cc(CC#N)c12 | 85% (active) | 2% | -2% | 95% (active) | inactive | inactive | inactive | inactive
